CYP2C9 inhib: human CYP2C9 inhibition; CYP2C9 Supersomes, luciferin-H conversion, luminescence; P11712; AID 777; inhibition, % at 5 µM; actives 20% (n = 96,000);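 active means blocking of liver enzyme CYP2C9 beyond about 50% at 5 µM, limit read from the data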
CYP2C9 activ: CYP2C9 (human) activation; P11712; recombinant CYP2C9, luciferin-H conversion, luminescence; stronger effect = higher value; factor 1 = untreated enzyme, 0 = blocked; activation factor at 5 µM; actives 1.4% (n = 96,000); AID 1024;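 active means activation factor of 2 or more for CYP2C9 at a 5 µM dose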
DAT uptake mod: modulates human dopamine transporter uptake under cocaine; Q01959; LLC-PK1 hDAT cells, [14C]-dopamine uptake with cocaine IC80; actives deviate in either direction; B-score at 10 µM; actives 1.3% (n = 110,000); AID 449768;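 active means Z score or B-score, a plate-position-corrected score, falls beyond the plate's 99.7% confidence bounds, in either direction; inactive means both scores lie inside the 99.7% bounds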
Target sequence (Q01959 whole entry, looked up): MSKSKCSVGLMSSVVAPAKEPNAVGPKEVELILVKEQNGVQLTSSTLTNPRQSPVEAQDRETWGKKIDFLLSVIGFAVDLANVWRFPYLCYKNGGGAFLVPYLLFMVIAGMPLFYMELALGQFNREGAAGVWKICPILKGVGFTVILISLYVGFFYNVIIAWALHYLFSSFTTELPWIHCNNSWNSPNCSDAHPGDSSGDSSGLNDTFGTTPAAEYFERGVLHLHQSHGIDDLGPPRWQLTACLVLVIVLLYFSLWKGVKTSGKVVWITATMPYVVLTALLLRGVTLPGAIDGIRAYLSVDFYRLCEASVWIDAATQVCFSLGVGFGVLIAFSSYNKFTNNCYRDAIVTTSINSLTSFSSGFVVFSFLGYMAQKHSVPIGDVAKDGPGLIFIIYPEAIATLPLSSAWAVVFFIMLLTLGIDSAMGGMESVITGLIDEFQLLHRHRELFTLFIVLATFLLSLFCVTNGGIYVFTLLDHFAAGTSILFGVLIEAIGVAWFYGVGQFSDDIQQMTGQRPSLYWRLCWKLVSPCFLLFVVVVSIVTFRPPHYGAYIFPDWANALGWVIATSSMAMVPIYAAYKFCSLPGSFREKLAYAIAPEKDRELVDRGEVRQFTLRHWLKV
CYP2C19 inhib: human CYP2C19 inhibition. P33261. AID 778. inhibition, % at 5 µM. CYP2C19 Supersomes, luciferin-H EGE luminescence, 30 min. actives 21% (n = 96,000);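 active means CYP2C19 inhibition above a set limit at 5 µM in the primary screen, cut at about 50% in these data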
CYP2C19 activ: cytochrome P450 2C19 (human) activation; P33261; recombinant CYP2C19, luciferin-H EGE luminescence; stronger effect = higher value; 0 = fully inhibited enzyme, 1 = untreated enzyme; activation factor at 5 µM; 96,000 tested, under 10 active;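 active means activation factor of at least 2 at 5 µM in the primary screen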
D1 allo mod: allosterically modulates the human D1 dopamine receptor. HEK293 D1, CRE-luciferase, dopamine EC30 potentiation; actives deviate in either direction. B-score at 10 µM. actives 5.9% (n = 58,000);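 active means luminescence count or its row- and column-corrected plate score outside the 99.7% band of the plate's sample wells, on either side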
A number is an active result. Sampled rows, rich in hits. Any-hit rate of the full collection: about 28%.

How did O=C(NCC1CCCO1)c1onc(CSc2ccc(F)c(F)c2)c1C(=O)O (stereo unspecified) do in these assays?
CYP2C9 inhib: inactive; CYP2C9 activ: inactive; DAT uptake mod: inactive; CYP2C19 inhib: inactive; CYP2C19 activ: inactive

What do the screens show for `Cc1sc2ncnc(SCC(=O)NNC(=O)COc3cccc4ccccc34)c2c1C`?
CYP2C9 inhib: inactive; CYP2C9 activ: inactive; DAT uptake mod: inactive; CYP2C19 inhib: inactive; CYP2C19 activ: inactive

Results for Cc1sc2ncnc(SCC(=O)c3cccs3)c2c1C ?
CYP2C9 inhib: 60; CYP2C9 activ: inactive; DAT uptake mod: inactive; CYP2C19 inhib: inactive; CYP2C19 activ: inactive

Results for COc1cccc(C(=O)Nc2nc3c(c(=O)[nH]2)CCCC3)c1 ?
CYP2C9 inhib: inactive; CYP2C9 activ: inactive; DAT uptake mod: inactive; CYP2C19 inhib: inactive; CYP2C19 activ: inactive

How did CCOc1ccc(NC(=O)CNC(=O)c2cn(-c3ccccc3OC)c(=O)c3ccccc23)cc1 do in these assays?
CYP2C9 inhib: 87.8; CYP2C9 activ: inactive; DAT uptake mod: inactive; CYP2C19 inhib: 85.8; CYP2C19 activ: inactive

Results for CN1C=CC=C/C1=C1\SC(=S)N(C2CCCCC2)C1=O ?
CYP2C9 inhib: inactive; CYP2C9 activ: inactive; DAT uptake mod: inactive; CYP2C19 inhib: 58; CYP2C19 activ: inactive; D1 allo mod: inactive

How did Cc1cc(NC(=O)CSc2cn(CCNC(=O)c3ccccc3)c3ccccc23)no1 do in these assays?
CYP2C9 inhib: 94; CYP2C9 activ: inactive; DAT uptake mod: inactive; CYP2C19 inhib: 90; CYP2C19 activ: inactive; D1 allo mod: inactive

Results for COc1ccc2cc3[n+](cc2c1OC)CCc1cc2c(cc1-3)OCO2 ?
DAT uptake mod: inactive

What do the screens show for `CCOc1ccc(C)cc1S(=O)(=O)n1ccc(C)n1`?
CYP2C9 inhib: inactive; CYP2C9 activ: 2.3; DAT uptake mod: inactive; CYP2C19 inhib: inactive; CYP2C19 activ: inactive

Results for CC(=O)Nc1cccc(C(=O)OC(C(=O)c2ccc(C)cc2)c2ccccc2)c1 (stereo unspecified) ?
CYP2C9 inhib: 76; CYP2C9 activ: inactive; DAT uptake mod: inactive; CYP2C19 inhib: inactive; CYP2C19 activ: inactive

What do the screens show for `Cc1ccc(OCCCn2ccnc2)cc1C`?
CYP2C9 inhib: 96; CYP2C9 activ: inactive; DAT uptake mod: inactive; CYP2C19 inhib: 100; CYP2C19 activ: inactive

How did CC(C)(C)Cc1nc2ccccc2n1CCc1ccccc1 do in these assays?
CYP2C9 inhib: inactive; CYP2C9 activ: inactive; DAT uptake mod: inactive; CYP2C19 inhib: 85; CYP2C19 activ: inactive

How did O=C(O)c1ccc(SCc2cnc(Cl)s2)cc1 do in these assays?
CYP2C9 inhib: inactive; CYP2C9 activ: inactive; DAT uptake mod: inactive; CYP2C19 inhib: inactive; CYP2C19 activ: inactive

What do the screens show for `O=C(NC(=S)Nc1cccc(Cl)c1N1CCCC1)c1ccc(-c2cccc([N+](=O)[O-])c2)o1`?
CYP2C9 inhib: inactive; CYP2C9 activ: inactive; DAT uptake mod: inactive; CYP2C19 inhib: inactive; CYP2C19 activ: inactive

How did Cc1ccc(Sc2oc(/C=N/n3cnnc3)cc2Br)cc1 do in these assays?
CYP2C9 inhib: inactive; CYP2C9 activ: inactive; DAT uptake mod: inactive; CYP2C19 inhib: 100; CYP2C19 activ: inactive; D1 allo mod: inactive

How did CCN(CC)c1ccc(CN(C(=O)c2cc(OC)c(OC)c(OC)c2)C2CCS(=O)(=O)C2)cc1 (stereo unspecified) do in these assays?
CYP2C9 inhib: inactive; CYP2C9 activ: inactive; DAT uptake mod: inactive; CYP2C19 inhib: inactive; CYP2C19 activ: inactive; D1 allo mod: inactive

How did CCOC(=O)c1c(C)c(C(=O)Nc2ccc3c(c2)OCCO3)c(C)n1C do in these assays?
CYP2C9 inhib: inactive; CYP2C9 activ: inactive; DAT uptake mod: inactive; CYP2C19 inhib: inactive; CYP2C19 activ: inactive; D1 allo mod: inactive

What do the screens show for `CCOc1cc(-c2cc(-c3ccccc3)nc(N)c2C#N)ccc1O`?
CYP2C9 inhib: 53.6; CYP2C9 activ: inactive; DAT uptake mod: inactive; CYP2C19 inhib: 52.2; CYP2C19 activ: inactive

What do the screens show for `CCOC(=O)CC(=O)CSc1nc(-c2ccc3c(c2)OCO3)cc(C(F)(F)F)c1C#N`?
CYP2C9 inhib: 53; CYP2C9 activ: inactive; DAT uptake mod: inactive; CYP2C19 inhib: inactive; CYP2C19 activ: inactive

How did CC(=O)Nc1nc2ccc(-c3nc4ccccc4o3)cc2s1 do in these assays?
DAT uptake mod: inactive; D1 allo mod: inactive

Results for COC(=O)c1oc2ccccc2c1NC(=O)CN1CCCC1 ?
CYP2C9 inhib: inactive; CYP2C9 activ: inactive; DAT uptake mod: inactive; CYP2C19 inhib: inactive; CYP2C19 activ: inactive; D1 allo mod: 13

What do the screens show for `O=C1c2cccnc2C(=O)N1c1ccccc1-c1ccccc1`?
CYP2C9 inhib: inactive; CYP2C9 activ: inactive; DAT uptake mod: inactive; CYP2C19 inhib: 56; CYP2C19 activ: inactive; D1 allo mod: inactive

How did CC(=O)c1cccc(NC(=O)Nc2cnn(Cc3ccc(Cl)cc3Cl)c2)c1 do in these assays?
CYP2C9 inhib: inactive; CYP2C9 activ: inactive; DAT uptake mod: inactive; CYP2C19 inhib: inactive; CYP2C19 activ: inactive

What do the screens show for `COc1ccc(NC(=O)CSc2n[nH]c(N)n2)c([N+](=O)[O-])c1`?
CYP2C9 inhib: inactive; CYP2C9 activ: inactive; DAT uptake mod: inactive; CYP2C19 inhib: inactive; CYP2C19 activ: inactive

What do the screens show for `COc1ccc(-c2cc(O)cc(O)c2)cc1`?
CYP2C9 inhib: 59.7; CYP2C9 activ: inactive; DAT uptake mod: inactive; CYP2C19 inhib: 58.8; CYP2C19 activ: inactive; D1 allo mod: inactive

Results for Cc1onc(-c2ccccc2Cl)c1C(=O)N/N=C(\N)COc1ccc(Cl)cc1 ?
CYP2C9 inhib: inactive; CYP2C9 activ: inactive; CYP2C19 inhib: inactive; CYP2C19 activ: inactive

How did CCc1ccc2oc(-c3cc(N)ccc3O)nc2c1 do in these assays?
CYP2C9 inhib: inactive; CYP2C9 activ: inactive; DAT uptake mod: inactive; CYP2C19 inhib: inactive; CYP2C19 activ: inactive; D1 allo mod: inactive

How did O=C(CSc1nc2ccccc2[nH]1)NCCN1CCCCC1 do in these assays?
CYP2C9 inhib: inactive; CYP2C9 activ: inactive; DAT uptake mod: inactive; CYP2C19 inhib: inactive; CYP2C19 activ: inactive; D1 allo mod: inactive

What do the screens show for `O=C(CSc1nnc(-c2ccco2)o1)NC1CCCCCC1`?
CYP2C9 inhib: inactive; CYP2C9 activ: inactive; DAT uptake mod: inactive; CYP2C19 inhib: 75; CYP2C19 activ: inactive

Results for COc1ccc(N2CCN(C(=O)C3CCCN(S(=O)(=O)c4cccc5cccnc45)C3)CC2)cc1 (stereo unspecified) ?
CYP2C9 inhib: inactive; CYP2C9 activ: inactive; DAT uptake mod: inactive; CYP2C19 inhib: 65; CYP2C19 activ: inactive; D1 allo mod: inactive

Results for COc1cccc(N(C(=O)Cn2nnc(-c3ccc(C)cc3)n2)C(C(=O)NC(C)(C)C)c2c[nH]c3ccccc23)c1 (stereo unspecified) ?
CYP2C9 inhib: 88; CYP2C9 activ: inactive; DAT uptake mod: inactive; CYP2C19 inhib: inactive; CYP2C19 activ: inactive

Results for Clc1cccc(-c2nnc(SCc3nc4ccccc4[nH]3)n2Cc2ccco2)c1 ?
CYP2C9 inhib: 87; CYP2C9 activ: inactive; DAT uptake mod: inactive; CYP2C19 inhib: 82; CYP2C19 activ: inactive; D1 allo mod: inactive

What do the screens show for `Cc1sc(NC(=O)c2ccco2)c(C(c2cccnc2)N2CCCC2)c1C` (stereo unspecified)?
CYP2C9 inhib: 53; CYP2C9 activ: inactive; DAT uptake mod: inactive; CYP2C19 inhib: inactive; CYP2C19 activ: inactive

Results for Cc1ncsc1C(=O)Nc1nc2c(s1)CCCC2 ?
CYP2C9 inhib: inactive; CYP2C9 activ: inactive; DAT uptake mod: inactive; CYP2C19 inhib: 66; CYP2C19 activ: inactive; D1 allo mod: inactive

How did O=C(NS(=O)(=O)c1ccccc1)c1ccccc1F do in these assays?
CYP2C9 inhib: inactive; CYP2C9 activ: inactive; DAT uptake mod: inactive; CYP2C19 inhib: inactive; CYP2C19 activ: inactive; D1 allo mod: inactive

What do the screens show for `CCCC(C(=O)NC1CCCC1)N(Cc1cccs1)C(=O)c1snc(C(N)=O)c1N` (stereo unspecified)?
CYP2C9 inhib: inactive; CYP2C9 activ: inactive; DAT uptake mod: inactive; CYP2C19 inhib: inactive; CYP2C19 activ: inactive; D1 allo mod: inactive

Assay outcomes as filed in PubChem BioAssay.
